High-throughput results as filed in PubChem.
A selection: hits, their analogues and other compounds. The true share with any hit is near 12%.
Sm TGR block: qHTS Assay for the Inhibitors of Schistosoma Mansoni Peroxiredoxins | Potency, µM (series often up to 114 µM), hits mostly inhibitors | purified TGR, DTNB reduction, TNB absorbance 405 nm | hit rate 3% among 360,000; note: nearly all actives have a fitted effect of over 60% in size
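TGR 20 nM + NADPH 100 uM (dispensed conc.), cpd preinc 15 min RT; start with NADPH (500 uM addition) then DTNB (15 mM addition). Kinetic TNB absorbance, 405 nm filter. Four-parameter Hill fit across titration.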
AmpC detergent: qHTS Inhibitors of AmpC Beta-Lactamase (assay with detergent); P00811; AmpC hydrolysis of nitrocefin, absorbance 480 nm, 0.01% Triton; Potency, µM (top dose mostly 114 µM), most hits filed as inhibitors; hit rate 0.041% among 370,000; AID 485294, 2010; note: nearly all actives have a fitted effect of over 25% in size
Target sequence (P00811 whole entry, looked up): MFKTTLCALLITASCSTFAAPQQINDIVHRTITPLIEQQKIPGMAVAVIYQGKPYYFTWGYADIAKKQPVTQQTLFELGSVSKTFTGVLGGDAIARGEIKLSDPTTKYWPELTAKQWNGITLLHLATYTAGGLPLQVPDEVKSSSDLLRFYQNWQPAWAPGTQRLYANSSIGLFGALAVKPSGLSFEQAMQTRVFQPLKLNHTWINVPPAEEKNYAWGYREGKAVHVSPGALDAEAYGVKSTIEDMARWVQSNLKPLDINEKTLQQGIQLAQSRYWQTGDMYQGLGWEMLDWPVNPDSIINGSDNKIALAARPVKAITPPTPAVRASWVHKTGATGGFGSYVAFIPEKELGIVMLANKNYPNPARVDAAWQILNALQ
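20 mM phosphate pH 7.0 + 0.01% (detergent screen) or 0.0001% Triton X-100; 5.3 nM AmpC reagent; cpd preinc 15 min RT; nitrocefin (800 uM stock) to start; A480 q20 s × 4 min; Activity was normalised to no-enzyme and no-compound control wells.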
Pf growth 48h: Primary qHTS for delayed death inhibitors of the malarial parasite plastid, 48 hour incubation. P. falciparum luciferase growth in erythrocytes, 48 h. Potency, µM (top dose mostly 28.7 µM), actives largely listed as inhibitors. hit rate 5.9% among 310,000
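Here the parasites carry a stable luciferase gene and grow inside erythrocytes in Albumax-based RPMI medium with compound for one erythrocytic cycle. Activity is scored as loss of luminescent signal.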
SARS PLpro yeast: qHTS of Yeast-based Assay for SARS-CoV PLP | Potency, µM (titrated, usually from 32.9 µM), hits mostly activators | hit rate 0.19% among 330,000 | S. cerevisiae expressing SARS-CoV PLpro, growth rescue | AID 485353, 2010; calls by dose curve; note: nearly all actives have a fitted effect of over 55% in size
AmpC inh no detg: qHTS Inhibitors of AmpC Beta-Lactamase (assay without detergent); Potency, µM (doses to about 57.1 µM), most hits filed as inhibitors; AmpC nitrocefin hydrolysis, absorbance 480 nm, 0.0001% Triton; hit rate 0.52% among 330,000; P00811; AID 485341, 2010; note: nearly all actives have a fitted effect of over 20% in size
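AmpC (5.3 nM in the dispensed reagent) in 20 mM phosphate pH 7.0 with 0.01% (detergent screen) or 0.0001% Triton X-100 was preincubated with compounds for 15 min at room temperature. Nitrocefin was then added from an 800 uM solution, and hydrolysis was followed at 480 nm.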
Pf growth 96h: Primary qHTS for delayed death inhibitors of the malarial parasite plastid, 96 hour incubation; P. falciparum luciferase reporter growth, 96 h; Potency, µM (highest dose often 28.7 µM), most hits filed as inhibitors; hit rate 6.9% among 320,000; AID 504834, 2011
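Infected RBCs, 2% Hct / 0.05% parasitemia final; luciferase-reporter P. falciparum; cpd 96 h, 37 C, 5% CO2; luciferase detection reagent; luminescence.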
Hits are given with their value; [ ] = dose if it differs, or a comment. Unless noted, calls come from the whole dose curve; as a rule, active = well fitted curve in the direction sought with a large enough effect; inconclusive = small, poorly fitted or top-dose-only effect, or another doubt; inactive = no such curve, though single readings can be large; an effect the other way counts as inactive or inconclusive.

Screening Cc1ccc2cc(CN(CCN3CCCC3)C(=O)Nc3ccccc3)c(=O)[nH]c2c1C returned Sm TGR block inactive, AmpC detergent inactive, Pf growth 48h 10.4µM, SARS PLpro yeast inactive, AmpC inh no detg inactive and Pf growth 96h inconclusive.
`N#Cc1ccc(CSc2ncnc3c2cnn3Cc2ccccc2)cc1` gave Sm TGR block inactive, AmpC detergent inconclusive, Pf growth 48h inconclusive, SARS PLpro yeast inactive, AmpC inh no detg inactive and Pf growth 96h 7.4µM.
CC1(C)N=C(N)N=C(N)N1c1ccc(F)cc1F was read as Sm TGR block inactive, AmpC detergent inactive, Pf growth 48h inconclusive, SARS PLpro yeast inactive, AmpC inh no detg inactive and Pf growth 96h 9.28µM.
`Cc1cc(C)c(NC(=O)C2=CCN(S(=O)(=O)c3ccc(F)cc3)CC2)c(C)c1` gave Sm TGR block inactive, AmpC detergent inconclusive, Pf growth 48h inactive, SARS PLpro yeast inactive, AmpC inh no detg inactive and Pf growth 96h inconclusive.
`Cc1ncc(CO)c2c1Oc1nc(-c3ccc(Cl)cc3)nc(SCC(=O)N3CCCCC3)c1C2` gave Sm TGR block 39.8µM and AmpC detergent inactive.
For Cc1nc(-c2ccc(Cl)cc2)sc1CCNC(=O)C(=O)Nc1ccccc1C#N the results were Sm TGR block inactive and AmpC detergent inactive.
Cc1ccc(C(=O)N2CCN(S(=O)(=O)c3ccc(C(C)C)cc3)CC2)s1 was read as Sm TGR block inactive, AmpC detergent inactive, Pf growth 48h inconclusive, SARS PLpro yeast inactive, AmpC inh no detg inactive and Pf growth 96h inconclusive.
`COc1ccc(NC(=O)c2cc(=O)c3ccc(C)c(C)c3o2)cc1Cl` gave Sm TGR block inactive and AmpC detergent inactive.
For Cc1nc2ccccc2c(=O)n1/N=C/c1ccco1 the results were Sm TGR block inactive, AmpC detergent inactive, Pf growth 48h inactive, SARS PLpro yeast inactive, AmpC inh no detg inactive and Pf growth 96h inconclusive.
For CCOc1ccc(S(N)(=O)=O)cc1-c1nc2c(C(C)(C)C)nn(C)c2c(=O)[nH]1 the results were Sm TGR block inactive, AmpC detergent inactive, Pf growth 48h inconclusive, SARS PLpro yeast inactive, AmpC inh no detg inactive and Pf growth 96h inconclusive.
For CCN(CC)c1ccc(NC(=O)c2ccccn2)cc1S(=O)(=O)Nc1ccccc1OC the results were Sm TGR block inactive, AmpC detergent inactive, Pf growth 48h 5.9µM, SARS PLpro yeast inactive, AmpC inh no detg inactive and Pf growth 96h 10µM.
CCOC(=O)c1ccc(NC(=S)N2CCN(CCO)CC2)cc1 was read as Sm TGR block inactive, AmpC detergent inactive, Pf growth 48h inactive, SARS PLpro yeast inactive, AmpC inh no detg inactive and Pf growth 96h inactive.
Screening N/C(=N\OC(=O)N1CCOCC1)c1ccc(Cl)cc1 returned Sm TGR block inactive, AmpC detergent inconclusive, Pf growth 48h 9.3µM, SARS PLpro yeast inactive, AmpC inh no detg inactive and Pf growth 96h inconclusive.
CC1CCN(C(=O)CNC(=O)CNC(=O)Cc2ccccc2)CC1 was read as Sm TGR block inactive, AmpC detergent inactive, Pf growth 48h inactive, SARS PLpro yeast inactive, AmpC inh no detg inactive and Pf growth 96h inconclusive.
For CCCn1c(SCC(=O)Nc2ccc(NC(=O)CC)cc2)nc2c1c(=O)n(C)c(=O)n2C the results were Sm TGR block inactive, AmpC detergent inactive, Pf growth 48h inconclusive, SARS PLpro yeast inactive, AmpC inh no detg inactive and Pf growth 96h inactive.
For CCN1CCN(C(=O)c2ccc3c(c2)N(Cc2ccccc2F)C(=O)c2ccccc2S3=O)CC1 (centres undefined) the results were Sm TGR block inactive and AmpC detergent inactive.
For O=C1c2ccccc2C(Nc2ccc(Cl)cn2)N1c1cccnc1 (centres undefined) the results were Sm TGR block inactive, AmpC detergent inactive, SARS PLpro yeast inactive, AmpC inh no detg inactive and Pf growth 96h inactive.
CCOc1ccc(NC(=O)c2cccc(NC3=NC4CS(=O)(=O)CC4S3)c2)cc1 (centres undefined) was read as Sm TGR block inactive, AmpC detergent inactive, Pf growth 48h inactive, SARS PLpro yeast inactive, AmpC inh no detg inactive and Pf growth 96h 8.28µM.
